Bioassay records from PubChem BioAssay.
SW480 rereplic: A quantitative high throughput screen for small molecules that induce DNA re-replication in SW480 colon adenocarcinoma cells | Potency, µM (top dose mostly 46.1 µM), without a hit: at the highest dose re-replication activation, actives largely listed as activators | 1.8% of 340,000 active | AID 624297, 2012 | SW480 DNA re-replication, Hoechst DNA content imaging, 48 h; also: % of control where 0% means no effect; nearly all actives have a fitted effect of over 55% in size
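DNA re-replication was detected as more nuclei of elevated Hoechst intensity after 48 hr exposure to compound (23 nL pinned per well of 250 cells).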
A-T KAP1 phos: qHTS Assay for Identifying a Potential Treatment of Ataxia-Telangiectasia; AID 485349, 2010; 0.19% of 320,000 active; F2112 A-T fibroblasts, KAP-1 phosphorylation AlphaLISA; neocarzinostatin DNA damage 30 min before lysis; Potency, µM (doses to about 57.5 µM), for the others: at the top dose activation, actives largely listed as activators; also: % of control where 0% means no effect; nearly all actives have a fitted effect of over 45% in size
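hTERT-immortalized A-T patient fibroblasts (F2112), 500 cells/well in OPTI-MEM, 1% FBS, got compounds for 60 min, then NCS for 30 min at 37C. Lysates were then assayed for phospho-KAP-1 by AlphaLISA (anti-pKAP1 donor, anti-KAP1 acceptor beads), 6 hr at 25C.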
ELG1 repair inh: qHTS screen for small molecules that inhibit ELG1-dependent DNA repair in human embryonic kidney (HEK293T) cells expressing luciferase-tagged ELG1; HEK293T ELG1-luciferase reporter, luminescence, 16 h; DNA damage induced by 5-fluorouridine; Potency, µM (doses to about 46.1 µM), without a hit: at the highest dose activity change, negative = inhibition, hits mostly inhibitors; 2.3% of 330,000 active; AID 504467, 2011; also: % is scaled to controls: 0 for no effect and ±100 for the full control effect; nearly all actives have a fitted effect of over 55% in size
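HEK293T cells expressing luciferase-tagged ELG1 (2,000/well) received 5-Fluorouridine plus compound or DMSO for 16 hr at 37 °C. Luciferase was read by ONE-Glo luminescence after 30 min at room temperature.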
ELG1 genotox: qHTS screen for small molecules that induce genotoxicity in human embryonic kidney (HEK293T) cells expressing luciferase-tagged ELG1; HEK293T ELG1-luciferase reporter, luminescence, 16 h; AID 504466, 2011; 1.3% of 330,000 active; Potency, µM (doses to about 46 µM), without a hit: top-dose activity change, positive = activation, usual class: activators; also: % of control where 0% means no effect; nearly all actives have a fitted effect of over 60% in size
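After overnight (16 hr) compound treatment at 37 °C, ELG1-luciferase HEK293T cells were lysed with ONE-Glo; luminescence quantified 30 min later at room temperature.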
p53 reactivation: qHTS assay for re-activators of p53 using a Luc reporter; H1299 p53-A138V BP100-luciferase reporter, luminescence, 24 h; Potency, µM (highest dose often 92.2 µM), inactives show at the top dose activity change, positive = activation, hits mostly activators; 0.063% of 320,000 active; AID 504706, 2011; also: % of control where 0% means no effect; nearly all actives have a fitted effect of over 45% in size
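p53-null H1299 cells stably carrying temperature-sensitive p53-A138V and a BP100-luciferase reporter were pinned with compounds (4-point, 1:5 series) and held 24 hrs at 37 deg C. Luminescence was read 10 min after detection reagent.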
MCF10A rereplic: A quantitative high throughput screen for small molecules that induce DNA re-replication in MCF 10a normal breast cells; MCF 10A DNA re-replication, Hoechst nuclear intensity, 48 h; Potency, µM (top dose mostly 46.1 µM), for the others: at the top dose activity, positive = re-replication, hits mostly activators; 2.9% of 350,000 active; AID 624296, 2012; also: % of control where 0% means no effect; nearly all actives have a fitted effect of over 50% in size
* hit, by the source's call; u = inconclusive; x = not tested or not shown; [ ] = dose if it differs, or a comment. Compounds with a hit are over-represented: about 7.1% of the library has one in this group of screens. Calls follow the shape of the dose curve; as a rule, active = well fitted curve in the direction sought with a large enough effect; inconclusive = small, poorly fitted or top-dose-only effect, or another doubt; inactive = no such curve, though single readings can be large; an effect the other way counts as inactive or inconclusive. Potency is read from the fitted curve at half-maximal effect.

SMILES	SW480 rereplic	A-T KAP1 phos	ELG1 repair inh	ELG1 genotox	p53 reactivation	MCF10A rereplic
O=C(NCCCc1ccccc1)c1ccc(-n2cncn2)c([N+](=O)[O-])c1	1%	0%	-10%	0%	6%	0%
O=C(NCc1cn(-c2ccccc2)nc1-c1ccccc1)c1cccc([N+](=O)[O-])c1	u	3%	21µM*	0%	1%	1%
CCn1c(SCC(=O)Nc2ccccc2N2CCCCC2)nc2c1c(=O)n(C)c(=O)n2C	u	16%	18µM*	-16%	-14%	-3%
CCOC(=O)c1c(NC(=O)/C=C/c2ccc3c(c2)OCO3)sc(C)c1C	x	4%	-33%	-5%	-4%	x
O=C(CNC(=O)N1CC(=O)Nc2ccccc21)Nc1cc(Cl)ccc1Cl	-6%	4%	7%	0%[9.26 µM]	0%	17%
N#Cc1ccc(OCC(=O)NC2=NCCS2)cc1	2%	-1%	25%	2%	7%	-4%
COc1ccc(S(=O)(=O)N2CCOCC2)cc1NC(=O)CSc1nnc2c(n1)[nH]c1ccccc12	0%	-11%	23µM*	-7%	-4%	-1%
CCOC(=O)c1sc(NC(=O)CSc2nc3cccnc3n2C)nc1C	-30%	-3%	u	-7%	-4%	-3%
COc1ccc(CCn2c(-n3nc(C)cc3C)nc3c2c(=O)[nH]c(=O)n3C)cc1	u	x	x	x	x	1.6µM*
CCOC(=O)/C(=C\c1cccnc1)C(=O)c1cc(C(C)=O)c(Nc2ccccc2)s1	3.7µM*	-5%	u	-33%	-15%	2.9µM*
COc1ccc(C(=O)NCCc2c[nH]c3ccccc23)cc1	5%	9%	u	9.2µM*	-7%	-10%
O=C(Nc1ccc(Cl)cn1)Nc1ccc(Cl)cn1	18%	5%	5%	u	3%	0%
Cc1csc(N(C(=O)Cc2ccccc2F)c2ccccc2)n1	-1%	5%	0%	-1%	-10%	-6%
O=C(NCc1ccco1)C1CC(c2ccccc2O)=NO1 (stereo not given)	29%	1%	-16%	2%	5%	u
CCN(CC)C(=O)Cn1c(C)c(/C=C/c2cc[n+](C)cc2)c2ccccc21	-2%	-4%	-12%	-1%	x	11%
CCN1CCN(Cc2ccc(OCc3ccccc3)cc2)CC1	9%	-4%	u	10µM*	u	u
CCOC(=O)c1c(C)[nH]c(N=Nc2ccc(OC)cc2)c1C	u	3%	u	u	24%	3%
CCOc1ccccc1C1CC(=O)Nc2cc3c(cc21)OCO3 (stereo not given)	3%	-3%	u	-1%	1%	-2%
CC(C)(C)/C(O)=C/c1nc2ccccc2[nH]c1=O	5%	-3%	9%	0%	-3%	12%
Cc1ccc(S(=O)(=O)N2[C@@H](c3ccc(Cl)cc3)C(C(=O)O)=C[C@H]2C(C)(C)C)cc1	-6%	2%	0%	-6%	0%	-24%
COc1ccccc1OCC(=O)N/N=C1\CCc2ccccc21	3%[9.22 µM]	2%	u	8.2µM*	25%	-3%
COc1ccc(C)cc1NC(=O)CSc1nnc2ccc(-c3cccnc3)nn12	-4%	-11%	7%	-3%	-3%	1%
COc1ccc(S(=O)(=O)N2CCN(C(=O)c3ccc(=O)[nH]n3)CC2)cc1OC	-5%	8%	-7%	-1%	6%	-2%
CCOC(=O)C1=C(C)NC(C)=C(C(=O)OCC)C1C(=O)OCC(=O)NCc1ccco1	-7%	1%	10µM*	-6%	-5%	-51%
